# BAZ2B block: blocks human BAZ2B | Q9UIF8 | 360,000 tested, 4.4% active | AID 504333 | Potency, µM (doses to about 114 µM), actives largely listed as inhibitors | AlphaScreen BAZ2B-H3K14Ac peptide displacement; also: nearly all actives have a fitted effect of over 60% in size
#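 Protein-peptide AlphaScreen: BAZ2B 50 nM, b-H3K14Ac 50 nM, 1x PBS pH 7.4 + 0.01% Tween-20. Preincubation 30 min RT; cpd 30 min RT (top 110 uM); beads 20 min RT, light-protected.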
# HP1b binding inh: inhibitors of HP1-beta chromodomain binding to methylated histone tails; P83916; AlphaScreen HP1-beta / biotin-H3K9me3 peptide binding; Potency, µM (titrated, usually from 114 µM), usual class: inhibitors; 390,000 tested, 0.56% active; AID 540317; also: nearly all actives have a fitted effect of over 70% in size
#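 HP1-beta protein (50 nM final) preincubated 30 min at room temperature with biotinylated H3(1-18)K9me3 peptide (50 nM) in PBS pH 7.4, 0.01% Tween-20, then compound added for 30 min. AlphaScreen streptavidin donor/nickel chelate acceptor beads (10 ug/mL final), 30 min dark, luminescence read.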
# G9a inh: G9a (human) methyltransferase inhibition. Q96KQ7. G9a H3K9 monomethylation, AlphaScreen, 2 h. Potency, µM (top dose mostly 102 µM), most hits filed as inhibitors. 350,000 tested, 8.8% active; also: nearly all actives have a fitted effect of over 75% in size
#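 Compounds were preincubated with 20 nM G9a for 15 min, after which biotinylated H3K9 peptide (500 nM) and SAM (20 uM) started a 2 h room-temperature reaction. Monomethylated product was quantified by antibody-based AlphaScreen chemiluminescence.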
# 12-LOX inh: blocks human arachidonate 12S-lipoxygenase | 580,000 tested, 1.1% active | purified 12hLO, xylenol orange hydroperoxide absorbance | P18054 | AID 1671190 | Potency, µM (highest dose often 108 µM), hits mostly inhibitors
# Target sequence (P18054 whole entry, looked up): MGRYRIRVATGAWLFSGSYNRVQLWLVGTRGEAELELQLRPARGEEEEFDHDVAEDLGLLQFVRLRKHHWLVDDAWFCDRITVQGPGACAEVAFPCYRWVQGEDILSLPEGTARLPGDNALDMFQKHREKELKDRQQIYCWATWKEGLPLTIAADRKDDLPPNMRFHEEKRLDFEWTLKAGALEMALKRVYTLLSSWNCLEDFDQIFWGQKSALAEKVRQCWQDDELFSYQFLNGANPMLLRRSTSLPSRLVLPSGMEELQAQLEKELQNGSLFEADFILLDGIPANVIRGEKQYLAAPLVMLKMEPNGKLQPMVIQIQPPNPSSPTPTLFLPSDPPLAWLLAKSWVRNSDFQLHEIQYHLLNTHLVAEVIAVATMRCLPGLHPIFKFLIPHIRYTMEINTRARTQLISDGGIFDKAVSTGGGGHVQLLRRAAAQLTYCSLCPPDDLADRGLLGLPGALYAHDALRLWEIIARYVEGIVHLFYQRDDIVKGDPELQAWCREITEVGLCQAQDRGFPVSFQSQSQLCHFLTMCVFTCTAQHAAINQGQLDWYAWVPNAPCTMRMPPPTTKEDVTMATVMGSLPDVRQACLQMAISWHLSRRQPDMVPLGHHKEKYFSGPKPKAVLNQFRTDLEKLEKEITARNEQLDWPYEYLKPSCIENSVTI
#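 Purified human 12hLO at 150 nM in 25 mM Hepes, 0.01% Triton X-100, pH 7.0, preincubated 15 min at room temperature with compound. Reaction started with 40 uM arachidonic acid, 30 min at room temperature. Hydroperoxide measured by Fe-xylenol orange, 573/405 nm absorbance ratio.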
# PLK1 PBD inh: blocks phosphopeptide binding to human PLK1 polo-box domain; P53350; Plk1 PBD binding of FITC phosphopeptide, fluorescence polarization; Potency, µM, hits mostly inhibitors; 360,000 tested, 2.8% active; also: series mostly up to about 57 µM; nearly all actives have a fitted effect of over 65% in size
# JMJD2A Tudor inh: JMJD2A Tudor domain (human) inhibition; Potency, µM (titrated, usually from 114 µM), most hits filed as inhibitors; O75164; 390,000 tested, 4.4% active; AlphaScreen JMJD2A-Tudor / H3K4me3 peptide binding; also: nearly all actives have a fitted effect of over 50% in size
# Numbers stand for hits; . = inactive; ? = inconclusive; / = no result shown; ! = repeats disagree; [ ] = dose if it differs, or a comment. Shown are actives, neighbours in structure and some others; about 9% of the full set was active somewhere. Calls follow the shape of the dose curve; as a rule, active = well fitted curve in the direction sought with a large enough effect; inconclusive = small, poorly fitted or top-dose-only effect, or another doubt; inactive = no such curve, though single readings can be large; an effect the other way counts as inactive or inconclusive.
SMILES,BAZ2B block,HP1b binding inh,G9a inh,12-LOX inh,PLK1 PBD inh,JMJD2A Tudor inh
CCN1C(=O)C(=C2C=C(C)N(Cc3ccco3)C(C)=C2)C(=O)N(CC)C1=S,.,.,.,.,.,.
COc1ccc(NC(=O)NC[C@H]2C[C@@H]3CCN2C[C@@H]3c2cc(-c3ccccc3Br)nc(C)n2)cc1,/,/,/,35µM,/,/
COC(=O)C12OCC34C(CC5C(C)=C(O)C(=O)CC5(C)C3C(O)C1O)OC(=O)C(OC(=O)/C=C(\C)C(C)C)C24 (stereo unspecified),/,.,/,.,.,.
O=C(O)COc1ccccc1,?,.,.[0.501 µM],.,.,.
COc1ccc(C(=O)O[C@H]2CC[C@@]3(C)C4CCC5[C@]6(O)C[C@H](O)[C@@]7(O)C(CN8C[C@@H](C)CC[C@H]8[C@@]7(C)O)[C@]6(O)C[C@@]53O[C@@]42O)cc1OC (stereo partly specified),/,/,.,.,/,/
Cc1ccc(C(=O)NC[C@H]2C[C@@H]3CCN2C[C@@H]3c2cc(-c3ccccc3Br)nc(C)n2)cc1,/,/,/,.,/,/
CC[C@@]1(O)C(=O)OCc2c1cc1n(c2=O)Cc2cc3c(O)cccc3nc2-1,/,/,2.5µM,/,/,/
COc1cc(-c2ccc(N)c(OC)c2)ccc1N,50µM,?,.[0.501 µM],.,.,?
CN1CCN(c2ccc([N+](=O)[O-])c(N3CCCCC3)c2)CC1,?,.,56µM,.,.,.
O=[N+]([O-])c1cc(S(=O)(=O)c2ccc(O)c([N+](=O)[O-])c2)ccc1O,50µM,?,?,?,.,56µM
Clc1ccc2sc(C3CCNCC3)nc2c1,.,.,45µM,?,.,.
CC(Cc1ccncc1)NCc1ccc(OCC(=O)N2CCOCC2)cc1 (stereo unspecified),/,/,/,.,/,/
Cc1nn(Cc2ccccc2)c(C)c1C(=O)NCc1ccccc1,.,.,.,.,.,.
Cc1cccc(N2CCN(CCc3ccccc3)CC2)c1C,?,.,.[12.7 µM],?,.,.
CCCOC(=O)Nc1ccc([As](=O)(O)O)cc1NC(=O)OCCC,.,.,.[0.501 µM],.,.,.
CCC(CC)c1cc([C@H]2CN3CC[C@H]2C[C@@H]3COC(=O)Nc2ccc(C(C)(C)C)cc2)nc(-c2ccncc2)n1,/,/,/,50µM,/,/
O=c1[nH]c(=S)n(-c2ccc(Cl)cc2)c(O)c1C=Nc1ccc(N2CCOCC2)cc1,?,.,/,.,?,.
O=C(O)CC[n+]1ccc(-c2cc[n+](CCC(=O)O)cc2)cc1,/,/,/,14µM,/,/
CCOP(=O)(CCP(=O)(OCC)OCC)OCC.C[CH2][Sn]([Cl])([Cl])[CH2]C,/,.,/,?,8.4µM,.
O=C(O)c1ccccc1-c1c2cc(Br)c(=O)cc-2oc2[c]([Hg])c(O)c(Br)cc12,/,/,0.89µM,/,/,/
Cc1ccc(-n2nc3ccc(NC(=O)COc4ccccc4C)cc3n2)cc1,.,.,.,.,/,.
O=S1c2ccccc2-c2ccccc21,/,/,/,.,.,/
COc1ccc(/C=C2/C(=O)N(Cc3ccco3)C(=O)N(C(C)C)C2=O)cc1,.,.,?,?,3.4µM,.
O=[N+]([O-])c1ccc(C(=Nc2ccccc2)N2CC2)cc1,/,?,/,.,.,?
CC(C)N1C(=O)/C(=C/C=C/c2ccco2)C(=O)N(Cc2ccco2)C1=O,35µM,28µM,/,?,4.7µM,14µM
SMILES,BAZ2B block,HP1b binding inh,G9a inh,12-LOX inh,PLK1 PBD inh,JMJD2A Tudor inh
CCC1(OC(=O)CN)C(=O)OCc2c1cc1n(c2=O)Cc2cc3ccccc3nc2-1 (stereo unspecified),.,.,.[12.7 µM],/,.,.
CCOC(=O)c1c(NC(=O)C(c2ccccc2)c2ccccc2)sc2c1C1CCN2CC1,?,.,50µM,?,.,?
Cc1nc2ccc(Cl)cc2c(=O)n1-c1cccc(Cl)c1,.,.,.,.,.,.
CN(C)C(Cc1ccc(Cl)cc1)C(=O)c1ccccc1 (stereo unspecified),.,.,45µM,?,.,.
Nc1ccc2c3c(cccc13)CC2,?,.,40µM,.,.,.
O=C(C(=O)N1CCc2ccccc2C1)c1cn(CC(=O)N2CCCCC2)c2ccccc12,.,.,40µM,.,.,.
O=C1NC(=O)N(Cc2ccco2)C(=O)/C1=C\c1cccn1CCOc1ccc(Cl)cc1,40µM,.,.,40µM,1.9µM,?
CCCCC1(CCO)C(=O)NC(=S)NC1=O,/,.,/,.,.,.
N/C(=N\[N+](=O)[O-])N/N=C/c1ccc(O)cc1,.,.,.,.,.,.
CCCN(C(=O)c1cc2c(=O)oc3ccccc3c2s1)c1cccc(Cl)c1,.,.,.,.,/,?
CCCC[N+]1(C)C2CC(OC(=O)[C@H](CO)c3ccccc3)CC1C1OC12 (stereo partly specified),/,/,.,/,/,/
C#C[C@H]1CN2CC[C@H]1C[C@@H]2CNS(=O)(=O)c1cccc(F)c1,/,/,/,.,/,/
O=C(c1ccccc1)c1cn(CC(=O)N2CCOCC2)c2ccccc12,.,.,.[12.7 µM],.,24µM,.[11.4 µM]
COc1ccc(C(C)=O)cc1CC(C(=O)c1ccc(C)cc1)N(C)C (stereo unspecified),.,.,.,.,.,.
COc1ccc(CC(=O)NC(=S)NNC(=O)COc2c(C)cccc2C)cc1,.,?,1.1µM,?,?,16µM
Cc1cccc(OCCn2cccc2/C=C2/C(=O)NC(=O)N(Cc3ccco3)C2=O)c1,45µM,.,/,.,1.9µM,.
CC(C)n1c(=O)c(C=Nc2ccc(Cl)cc2)c(O)n(Cc2ccco2)c1=O,.,/,.,.,/,/
O=C1CN=C(c2cccs2)c2c(sc3c2CCCC3)N1,?,.,.[12.7 µM],.,.,.
COc1ccc2c(ccn2CC(=O)NCC2(CC(=O)O)CCCCC2)c1,/,/,/,.,/,/
CN1CC[C@@]2(C)c3cc(O)ccc3N(C)C12 (stereo partly specified),/,/,9.5µM,/,/,/
CN(Cc1ccccc1)C(=C(Cl)Cl)/C(=C1/NCCN1Cc1ccc(Cl)nc1)[N+](=O)[O-],.,.,50µM,.,.,.
CN(C)c1nc(-c2ccccc2)[n+](C)s1,.,.,3.2µM,?,4.7µM,.
O=C(Cc1ccc2c(c1)OCO2)N1CCN(Cc2ccccc2)CC(O)C1 (stereo unspecified),/,/,/,.,/,/
Cc1[nH]c2c(C)ccc(C)c2c1CCN,/,/,/,.,/,/
N=C1c2ccccc2CN1NC(=O)c1ccco1,/,.,/,.,.,.
SMILES,BAZ2B block,HP1b binding inh,G9a inh,12-LOX inh,PLK1 PBD inh,JMJD2A Tudor inh
COCCCOc1ccnc(CS(=O)c2nc3ccccc3[nH]2)c1C (stereo unspecified),?,22µM,13µM,45µM!,?,35µM
CCOC(=O)N1CC(C)N(/[N+]([O-])=N/Oc2ccc([N+](=O)[O-])cc2[N+](=O)[O-])CC1C (stereo unspecified),/,.,/,/,/,89µM
CCOc1ccc(NC(=O)C2C3c4ccccc4C(c4ccccc43)C2C(=O)O)cc1 (stereo unspecified),.,.,.,.,.,.
CC(C)(C)C(=O)Cn1c(NCCCl)nc2ccccc21,.,.,40µM,.,.,.
Cn1c(O)c(C(=Nc2ccccc2)SCc2ccccc2Cl)c(=O)n(C)c1=O,50µM,.,/,?,.,.
O=C(COc1ccccc1/C=C1/NC(=O)NC1=O)Nc1ccccc1,.,.,?,.,3.4µM,.

# High-throughput results from PubChem.
